Screening data from PubChem.
In the library only some 19% were active in any assay of this set; here they are far more common.
HT1080 IDH1KD tx – qHTS for induction of synthetic lethality in tumor cells producing 2HG: qHTS for the HT-1080-IDH1KD cell line. HT-1080 IDH1 knockdown viability, ATP luminescence, 48 h. Potency, µM (top dose mostly 46.1 µM), usual class: cytotoxic. actives 2% (n = 360,000). AID 686971, 2013
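Luminescent ATP read-out (CellTiter-Glo, 10 min at room temperature) after 48 h compound exposure at 37 °C gave viability of IDH1-knockdown HT-1080 cells. Activity was normalised to DMSO and cell-free wells, then fitted as concentration-response curves.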
IL1B secr inh – qHTS for Inhibitors of Inflammasome Signaling: IL-1-beta AlphaLISA Primary Screen; THP-1 LPS/ATP IL-1B secretion, AlphaLISA, 16 h; hits give low values; activity change, % at 57.5 µM; actives 4.7% (n = 360,000); AID 743279, 2014; in the data active means activity change below about -50%; inconclusive means mostly about -30% to -49%
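THP-1 cells pretreated 1 hr with compounds (up to 57.5 uM final), then stimulated with LPS (250 ng/mL final) plus ATP (1.25 mM final); secreted IL-1B measured by AlphaLISA after 16 hr, decreased signal indicating inhibition.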
ELG1 repair inh – qHTS screen for small molecules that inhibit ELG1-dependent DNA repair in human embryonic kidney (HEK293T) cells expressing luciferase-tagged ELG1; AID 504467, 2011; actives 2.3% (n = 330,000); Potency, µM (highest dose often 46.1 µM), most hits filed as inhibitors; HEK293T ELG1-luciferase reporter, luminescence, 16 h; DNA damage induced by 5-fluorouridine; further: nearly all actives have a fitted effect of over 55% in size
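Reporter activity after DNA damage by 5-fluorouridine is monitored. Compound-treated cells incubate 16 hr at 37 °C, then ONE-Glo is added for 30 min before luminescence reading.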
HT1080NT lethal – qHTS for induction of synthetic lethality in tumor cells producing 2HG: qHTS for the HT-1080-NT fibrosarcoma cell line. HT-1080-NT fibrosarcoma viability, CellTiter-Glo ATP luminescence, 48 h. Potency, µM (doses to about 46.1 µM), actives largely listed as cytotoxic. actives 1.6% (n = 360,000). AID 686970, 2013;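 further: NT is the 2HG producing partner of a matched IDH1 knockdown line; nearly all actives have a fitted effect of over 55% in size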
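Viability by CellTiter-Glo luminescence after 48 h compound exposure at 37C of HT-1080-NT cells (750/well, RPMI, 5% FBS). % activity scaled between DMSO wells and medium-only wells, then curve-fitted and categorized by curve class.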
DT40 TDP1 no CPT – qHTS for Inhibitors of human tyrosyl-DNA phosphodiesterase 1 (TDP1): qHTS in cells in absence of CPT; DT40 Tdp1-/- hTDP1 cells, no CPT, ATP luminescence, 48 h; Potency, µM (top dose mostly 46.2 µM), actives largely listed as inhibitors; actives 15% (n = 420,000); AID 686978, 2013; further: nearly all actives have a fitted effect of over 55% in size
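Camptothecin absent (DMSO only). Human TDP1-complemented DT40 knockout cells, 400 cells/well, 37 °C for minimum 48 hr; ATP measured via CellTiter-Glo, 30 min dark incubation, luminescence.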
TDP1 cell CPT – qHTS for Inhibitors of human tyrosyl-DNA phosphodiesterase 1 (TDP1): qHTS in cells in presence of CPT; chicken DT40 Tdp1-/-;hTDP1 cells + 20 nM CPT, ATP luminescence, 48 h; Potency, µM (series often up to 46.2 µM), actives largely listed as inhibitors; actives 12% (n = 420,000); AID 686979, 2013; further: nearly all actives have a fitted effect of over 55% in size
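Cell growth measured by CellTiter-Glo luminescence after a minimum 48 h, 37 C compound exposure with 20 nM CPT in Tdp1-knockout DT40 cells stably expressing hTDP1, seeded 400/well; qHTS titration format.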
Large screens that a line does not name were inactive. Unless noted, the call rests on the fitted dose curve; in most records, active means well fitted curve in the direction sought with a large enough effect; inconclusive means small, poorly fitted or top-dose-only effect, or another doubt; inactive means no such curve, though single readings can be large; an effect the other way counts as inactive or inconclusive.

CCOC(=O)c1nc2ccc(C)cc2c2c1C1CC(c3c(Cl)cccc31)N2C(=O)OCc1ccccc1 (stereo not given)	DT40 TDP1 no CPT 18.4µM, TDP1 cell CPT 14.6µM (no result: ELG1 repair inh)
COc1ccc(-c2nc(Cn3c(SCc4ccc(F)cc4)nc4ccncc43)c(C)o2)cc1OC	HT1080 IDH1KD tx inconclusive, ELG1 repair inh inconclusive, HT1080NT lethal 23.1µM, DT40 TDP1 no CPT 20.6µM, TDP1 cell CPT inconclusive
CCC(c1nnnn1C(C)(C)C)N1CCN(C2CCCC2)CC1 (stereo not given)	none
COc1ccc([N+](=O)[O-])c(S(=O)(=O)c2ccccc2)n1	HT1080 IDH1KD tx 13µM, IL1B secr inh -96, ELG1 repair inh inconclusive, HT1080NT lethal 21µM, DT40 TDP1 no CPT 1.6µM, TDP1 cell CPT 0.58µM
CC(=O)c1sc(-c2ccccc2)cc1N	none (no result: IL1B secr inh)
CSc1ccc(CN(C)C(=O)c2cc(=O)[nH]c3ccccc23)cc1	DT40 TDP1 no CPT inconclusive
COc1ccc(OC)c(Nc2nc(N)c([N+](=O)[O-])c(NC3CCCCC3)n2)c1	DT40 TDP1 no CPT inconclusive, TDP1 cell CPT 8.2µM
COc1ccc(CNC(=O)c2sc(=O)n(Cc3cc(Cl)ccc3OC)c2C)cc1	DT40 TDP1 no CPT 16.4µM, TDP1 cell CPT inconclusive (no result: ELG1 repair inh)
CC(=O)N1CCc2c(sc3c2c(=O)n(-c2ccc(C)cc2)c(=O)n3CC(=O)Nc2ccccc2)C1	DT40 TDP1 no CPT 16µM, TDP1 cell CPT inconclusive (no result: HT1080 IDH1KD tx, IL1B secr inh, ELG1 repair inh, HT1080NT lethal)
Cc1cccc(C)c1OCC(=O)N(Cc1ccc(N(C)C)cc1)C1CCS(=O)(=O)C1 (stereo not given)	none
CCCCn1c(N)c(N(CCC(C)C)C(=O)CSc2nncn2-c2ccccc2)c(=O)[nH]c1=O	none
CCCSc1nnc(-c2cnn(-c3ccccc3)c2-n2cccc2)n1C	DT40 TDP1 no CPT 15µM, TDP1 cell CPT 18µM
Cc1c(C(=O)NCc2ccccc2C(F)(F)F)sc(=O)n1Cc1ccc(S(=O)(=O)N(C)C)cc1	DT40 TDP1 no CPT 20.6µM, TDP1 cell CPT inconclusive (no result: ELG1 repair inh)
CCn1cc(C(=O)NCCc2ccccc2)c(=O)c2cc(S(=O)(=O)N3CCCC3)ccc21	ELG1 repair inh inconclusive, DT40 TDP1 no CPT 18.4µM, TDP1 cell CPT inconclusive
Cc1ccc(CSCC(=O)Nc2cc(S(=O)(=O)N3CCOCC3)ccc2OCC(F)(F)F)cc1	TDP1 cell CPT inconclusive (no result: ELG1 repair inh)
N=C1SC(CC(=O)Nc2ccc([N+](=O)[O-])cc2)C(=O)N1c1ccccc1 (stereo not given)	HT1080 IDH1KD tx inconclusive, IL1B secr inh -73, ELG1 repair inh inconclusive, DT40 TDP1 no CPT inconclusive
CC(=O)Nc1cccc(NC(=O)Cc2cccs2)c1	none
CC(C)(C)NC(=O)CSc1nc2cccnc2n1C1CCCCC1	DT40 TDP1 no CPT inconclusive, TDP1 cell CPT inconclusive
COC(=O)c1ccc(C(=O)OC)c(NC(=O)CN2CCN(c3ccccc3)CC2)c1	ELG1 repair inh inconclusive, TDP1 cell CPT inconclusive
CCCCn1c(N)c(N(C(=O)CSc2nncn2-c2ccccc2C)C2CCCC2)c(=O)[nH]c1=O	none (no result: ELG1 repair inh)
Cn1c(/C(C#N)=C(\O)c2cc(Cl)sc2Cl)nc2ccccc21	DT40 TDP1 no CPT inconclusive, TDP1 cell CPT 18.4µM
O=C(CN1C(=O)c2ccccc2C1=O)N1CCN(C2c3ccccc3-c3ccccc32)CC1	ELG1 repair inh 16.4µM
Cc1ccc(-c2nnn3c2nc(NCCc2ccc(S(N)(=O)=O)cc2)c2ccccc23)cc1	HT1080 IDH1KD tx inconclusive, ELG1 repair inh inconclusive, HT1080NT lethal inconclusive, DT40 TDP1 no CPT inconclusive
Cc1cccc(-c2nnn3c2nc(NCc2ccc4c(c2)OCO4)c2ccccc23)c1	DT40 TDP1 no CPT inconclusive, TDP1 cell CPT 23µM (no result: HT1080 IDH1KD tx, IL1B secr inh, ELG1 repair inh, HT1080NT lethal)
CCOC(=O)c1c(-c2ccccc2)csc1NC(=O)c1ccc(S(=O)(=O)N2CCOCC2)cc1	ELG1 repair inh inconclusive, DT40 TDP1 no CPT 10µM, TDP1 cell CPT 5.8µM
